Experimental data reported in ChEMBL document CHEMBL3988442, “University of Dundee, Small-Polar-MMV Screening Library” (2021).
Among all 48,000 compounds or so, about 13,000 (27%) showed an effect of 50% or more. The list shows a part of the results.

What follows are compounds tested on Wolbachia pipientis (assay: Anti-Wolbachia Cell-Based Screen). Conditions: 5 µM.
Format: functional
Set-up: scale not given: in the data most compounds retested in dose-response had high values

Structure (SMILES) | Percent Effect [%]
O=C(COC[C@H]1CC[C@H]2[C@H](CCN2c2ncccn2)O1)N1CCCC1.O=C(O)C(F)(F)F | -10.98
Cc1nnsc1C(=O)N1CCC2(CC1)c1nc[nH]c1CCN2CC(C)C | -5.32
CC(=O)N1CCC2(CC1)CN(C(=O)c1ccc3c(c1)OCCO3)C2 | -18.73
O=C(c1ncn2c1CNS(=O)(=O)c1ccccc1-2)N1CCOCC1 | -11.97
CN1CCCN(c2nc3c(cnn3C(C)(C)C)c(=O)[nH]2)CC1 | -5.062
COc1ccc(-c2c[nH]c([C@@H]3COCCN3)n2)cc1 | -8.862
O=C(CCc1cc(Cl)no1)N1CCN(CCn2cncn2)CC1 | -9.479
Cc1nc(C2CCN(C(=O)c3cscn3)CC2)c2sccn12 | 123.8
CC(C)(C)c1ncc(C(=O)N2CCC(N3CCSCC3)CC2)c(O)n1 | -20.12
Cc1nn(C)c(Cl)c1C1CCCN1Cc1nnc(C2CC2)n1C (centres undefined) | -12.44
CCN(CC)CC(=O)NCc1cccnc1-n1cnc2ccccc21 | -2.03
CCN(C)Cc1n[nH]c(=O)n1-c1cc(F)ccc1C | 106.9
Nc1nc2c(c(N3CCC(CCn4cccn4)CC3)n1)CCNCC2 | 1.454
Cc1nn(C)c2ncc(S(=O)(=O)N3CCCC(C)CC3)cc12 (centres undefined) | -7.374
CCOCC(=O)N1CCC(c2nccn2C)CC1 | -1.738
CS(=O)(=O)CCN(Cc1cccc(O)c1)C1CCC(O)CC1 (centres undefined) | -5.154
CC(C)CC(NC(=O)CSCC(N)=O)c1cccs1 (centres undefined) | 3.191
Cc1cc(CN2CCCC(NS(C)(=O)=O)C2)ccc1-n1cncn1 (centres undefined) | 11.85
Cl.Cl.O=C([C@H]1CCCN1)N1CC2(CCNCC2)c2cc(Cl)ccc21 | 99.27
Cc1nn(CC(C)C)c(N(C)C)c1CNCc1cccnc1N(C)C | -5.662
CCCC1(CO)CCCN(c2ncccc2F)C1 (centres undefined) | -3.484
Cc1c(Br)cccc1C(=O)NC(C)CN1CCCC1=O (centres undefined) | -7.738

Structure (SMILES) | Percent Effect [%]
CN(C)c1cc(C(=O)N2CCCCC2Cn2cccn2)ccn1 (centres undefined) | 105
O=C(c1cccc(F)c1)N1C[C@H]2CCCC(OCc3cccnc3)[C@H]2C1 (some centres undefined) | 7.164
Cc1noc(OCc2csc(C)n2)n1 | 2.505
CC(=O)Nc1nc(C(=O)N2CCC(Nc3cccnn3)CC2)cs1 | -3.618
Cc1nnc(NC(=O)CN2CCCC2c2noc(C3CC3)n2)s1 (centres undefined) | -18.02
COc1ccccc1-c1noc(CCC(=O)NC(C)Cn2cccn2)n1 (centres undefined) | -41.91
CCc1ccc(CN2CC[C@H]3[C@H]2CC(=O)N3Cc2cccc(C)n2)o1.O=C(O)C(F)(F)F.O=C(O)C(F)(F)F | 105.5
CC(C)c1nc2n(n1)CC(NCc1ncc(-c3ccccc3)o1)CC2 (centres undefined) | -0.3467
CCC(C(=O)NCc1ccncc1)N(c1ccc(F)cc1)S(C)(=O)=O (centres undefined) | -11.09
Clc1cccnc1N1CCC(NCc2cccc3cn[nH]c23)C1 (centres undefined) | 0.5809
Cl.Fc1cccc(F)c1Cn1c(C2CCCNC2)cc2cccnc21 (centres undefined) | 125.8
CN1CCN(CCCNC(=O)c2cc(Cl)c3c(c2)OCO3)CC1 | 11.84
CN(C)CCN(C)c1ccc(-c2nc(COc3ccccc3)no2)cn1 | -2.014
CCN1CC2(CC1=O)CN(Cc1cnn(C)c1)CCN(C(=O)C(C)C)C2.O=C(O)C(F)(F)F (centres undefined) | -2.77
CCCc1n[nH]c(C2CN(C(=O)c3cccnc3N(C)C)CCO2)n1 (centres undefined) | 106.9
O=C(NCCC1CCCO1)c1ccccc1N1CCOCC1 (centres undefined) | -10.37
O=C(O)c1cccc(CC2CCN(c3ncccn3)CC2)c1 | -1.664
Cc1nc([C@H]2C[C@H]3CN(C(=O)c4cc(C)c(C)s4)CC[C@@H]3O2)no1 | 1.908
Cc1nn(C2CCCC2)c2nc(C(C)(C)CN3CCN(C)CC3)[nH]c12 | 98.14
Cc1c(CN2CCc3nc4sccc4c(=O)n3CC2)cnn1C.Cl | 100.5
Cc1ccc(CN(C)C(=O)CN2CCCC2c2cnn(C)c2)cc1 (centres undefined) | -7.848
Cc1ccc(CC(=O)NC(C)C(=O)N2CCS(=O)(=O)CC2)s1 (centres undefined) | 0.993

Structure (SMILES) | Percent Effect [%]
CCn1ccnc1CN(C)Cc1nc(Cc2cccc(F)c2)no1 | 17.71
Cc1ccc(CN2C[C@H]3CN(Cc4ccccc4Cl)CCN3C2=O)cc1 | 5.801
CSCC(=O)N1CCC2(CC1)c1ccccc1CC2O (centres undefined) | -1.136
CC(C)CC(=O)Nc1ccc2c(c1)ncn2CC(=O)NCCN(C)C | 122
N[C@@H]1c2ccccc2C2(CCN(C(=O)c3ccc(CO)o3)CC2)[C@H]1O | 13.24
CN(C)Cc1ccc(C(N)=O)cc1NC(=O)c1cccc(C#N)c1 | -8.387
CC1N(c2cnn(C)c2)C(=O)COC12CCN(CC1CC1)CC2.O=C(O)C(F)(F)F (centres undefined) | 102.9
O=C1CC(C(=O)NCc2ccccc2Oc2ccccc2F)CCN1 (centres undefined) | 91.68
Cc1cc(=O)c(C(=O)N2CCN(C)c3ccccc3C2)c[nH]1 | 106.1
O=C(C1CCOC1)N1C[C@H]2CN(Cc3cccnc3)C(=O)[C@H]2C1.O=C(O)C(F)(F)F (some centres undefined) | 101.2
COC(=O)c1cc(OCC2CCC2)cc(C(=O)N[C@@H]2CNCC[C@H]2O)c1 | 8.764
Cc1ncsc1CCN(C)C(=O)CN1CCCCCC1=O | -1.63
COc1cccc(C2(NC(=O)CCNC(C)=O)CC2)c1 | -8.972
CN(C)Cc1ccccc1NC(=O)c1ccc(C#N)cc1 | 4.666
CCOc1ncccc1CN1Cc2ncccc2C1=O | 24.49
O=C(CCn1cncn1)NCC1CCCC1 | 2.005
CN1CC(C(=O)Nc2ccc(OCC(F)(F)C(F)F)nc2)CC1=O (centres undefined) | 108
Cc1cc(N[C@H]2CCCN(Cc3ccccc3)C2)n2nc(C)cc2n1 | -7.34
CCC(C#N)NC(=O)CCNC(=O)C(C)(C)C (centres undefined) | -9.888
Cc1noc(C)c1NC(=O)CCn1cc(Br)ccc1=O | 5.297
